Consider 12 molecules from PubChem BioAssay (NCI).

SMILES strings stand for the structures. This is part of a sample that, as a whole, favours compounds with a hit. Of some 83,000 tested, about 20% had one in any assay.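 The endpoint reported here, percent growth, reads 100 for growth as untreated, 0 for no net growth and -100 for all cells dead.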 Unmarked numbers belong to inactive results. Active and inactive are the calls of the source. The calls were made as follows: active = growth percent below 10; inactive = the rest.

Test systems include HCT-15 colon; SNB-75 CNS; SNB-19 CNS; U251 CNS; PC-3 prostate; SK-MEL-5 melanoma; UACC-62 melanoma; LOX IMVI melanoma; SK-MEL-28 melanoma.
Common to all, as to assay: NCI-60 one-dose screen, 48 h (100 = growth as untreated, 0 = no growth, -100 = all killed)
Holding throughout (conditions): 10 µM unless noted

Consider `O=C(Cc1c(-c2cccc([N+](=O)[O-])c2)n(-c2ncnc3c2c(-c2ccccc2)c(-c2ccccc2)n3Cc2ccccc2)[nH]c1=O)c1ccc(Cl)c(Cl)c1`, for which the growth in the experiment on HCT-15 colon is 62.3%; with SNB-75 CNS, 46.1%; in the experiment with SNB-19 CNS, 25.9%; in the experiment with U251 CNS, 26.4%; in the experiment with PC-3 prostate, 30.7%; with SK-MEL-5 melanoma, -10.2% (active). The growth in the experiment on UACC-62 melanoma is 14%; in the experiment on LOX IMVI melanoma it was 15.7%; in the experiment with SK-MEL-28 melanoma, 46.3%.
Regarding `O=C(N/N=C/c1ccc(Cl)o1)c1[nH]c2ccc(Br)cc2c1-c1ccccc1`, the growth with HCT-15 colon is -33.9% (active); with SNB-75 CNS it was -32.9% (active); with SNB-19 CNS it was 9.24% (active); with U251 CNS it was -89.9% (active); in the experiment on PC-3 prostate, 15.7%; in the experiment with SK-MEL-5 melanoma it was -74.7% (active). For the same molecule, the growth is 3.42% (active) in the experiment on UACC-62 melanoma, -58.2% (active) with LOX IMVI melanoma and 2.44% (active) in the experiment on SK-MEL-28 melanoma.
For the molecule `O=CNc1ccc(-n2cnc3cc(-c4ccc(O)cc4)ccc32)cc1`, the growth with HCT-15 colon is 74%; in the experiment on SNB-75 CNS, 59.3%; in the experiment with SNB-19 CNS, 88.5%; in the experiment with U251 CNS, 84.6%; in the experiment with PC-3 prostate, 88.1%; in the experiment with SK-MEL-5 melanoma it was 79.4%. For the same molecule, the growth in the experiment with UACC-62 melanoma is 99.2%; in the experiment with LOX IMVI melanoma it was 93.7%; in the experiment with SK-MEL-28 melanoma, 92.9%.
Consider `Cc1cc(=O)oc2cc(OCC(O)CNN3C(=O)c4cccc5c(N6CCN(C)CC6)ccc(c45)C3=O)ccc12` (stereo not drawn), for which the growth was 91% with HCT-15 colon; 82.4% in the experiment on SNB-75 CNS; 96.2% in the experiment on SNB-19 CNS; 103% with U251 CNS; 105% in the experiment on PC-3 prostate; 102% with SK-MEL-5 melanoma. Further, the growth in the experiment on UACC-62 melanoma was 79.2%; in the experiment with LOX IMVI melanoma, 71%; with SK-MEL-28 melanoma it was -17.3% (active).
For `FC(F)(F)c1cc2c(Cl)ncnc2n1CCN1CCCCC1`, the growth with HCT-15 colon is -30.7% (active); with SNB-75 CNS it was 13.6%; in the experiment on SNB-19 CNS, -35.3% (active); in the experiment with U251 CNS, 81.8%; in the experiment on PC-3 prostate, 55.8%; with SK-MEL-5 melanoma it was 83.2%. Moreover, the growth was 50.8% with UACC-62 melanoma, -88.8% (active) in the experiment on LOX IMVI melanoma and 52.5% in the experiment with SK-MEL-28 melanoma.
`COc1sc(/C=N/NC(=O)c2[nH]c3ccc(Br)cc3c2-c2ccccc2)cc1Br`: the growth is 7.77% (active) in the experiment with HCT-15 colon; 57.1% with SNB-75 CNS; 14.7% in the experiment with SNB-19 CNS; -11.2% (active) in the experiment with U251 CNS; 19.4% with PC-3 prostate; -53.5% (active) in the experiment on SK-MEL-5 melanoma. Besides, the growth in the experiment on UACC-62 melanoma is 17%; in the experiment on LOX IMVI melanoma, -23.4% (active); in the experiment with SK-MEL-28 melanoma it was 18.2%.
Consider `CCOC(=O)/C(F)=C/C1CC1CCc1ccc(OCC)cc1` (stereo not drawn), for which the growth in the experiment on HCT-15 colon is 70.6%; in the experiment with SNB-75 CNS, 81.3%; in the experiment with SNB-19 CNS, 95.4%; in the experiment on U251 CNS it was 104%; in the experiment with PC-3 prostate it was 85.2%; in the experiment with SK-MEL-5 melanoma it was 63.7%. The growth in the experiment with UACC-62 melanoma was 87.5%; in the experiment with LOX IMVI melanoma, 97.9%; in the experiment with SK-MEL-28 melanoma, 110%.
Consider `COc1cc(CNC(=O)[C@]23CCC(C)(C)CC2C2=CCC4[C@@]5(C)CCC(OC(C)=O)C(C)(C)C5CC[C@@]4(C)[C@]2(C)CC3)ccc1OCc1cn(-c2ccc(Cl)cc2Cl)nn1` (stereo partly drawn), for which the growth in the experiment on HCT-15 colon was 111%; in the experiment with SNB-75 CNS, 118%; in the experiment on SNB-19 CNS it was 89.8%; in the experiment with U251 CNS, 104%; in the experiment on PC-3 prostate it was 98.3%; in the experiment with SK-MEL-5 melanoma, 103%. Further, the growth in the experiment on UACC-62 melanoma was 81.4%; in the experiment with LOX IMVI melanoma it was 98.3%; in the experiment on SK-MEL-28 melanoma it was 117%.
On to `CC[C@]12C=CCN3CC[C@@]4(c5ccc(OC)cc5N(C)[C@H]4[C@@](O)(C(=O)OC)[C@@H]1OC(=O)CCC[P+](c1ccc(OC)cc1)(c1ccc(OC)cc1)c1ccc(OC)cc1)[C@@H]32`, for which the growth was -86.3% (active) in the experiment with HCT-15 colon; -34% (active) in the experiment on SNB-75 CNS; -96.7% (active) with SNB-19 CNS; -93.7% (active) with U251 CNS; -78.8% (active) with PC-3 prostate; -99.6% (active) in the experiment on SK-MEL-5 melanoma. Moreover, the growth in the experiment on UACC-62 melanoma was -97.1% (active); with LOX IMVI melanoma it was -96.4% (active); in the experiment with SK-MEL-28 melanoma, -96.3% (active).
As for `Cc1ccc(Cl)cc1NC(=O)Nc1nc2ccc([N+](=O)[O-])cc2s1`, the growth was -4.98% (active) in the experiment on HCT-15 colon; -26.6% (active) with SNB-75 CNS; 7.85% (active) with SNB-19 CNS; -26.6% (active) in the experiment with U251 CNS; 2.69% (active) in the experiment with PC-3 prostate; -81.1% (active) with SK-MEL-5 melanoma. The growth in the experiment on UACC-62 melanoma was -15.4% (active); with LOX IMVI melanoma, -21.1% (active); in the experiment on SK-MEL-28 melanoma it was -17% (active).
For `CN(C)c1nc(NCCNS(=O)(=O)c2ccc(C(=O)/C=C/c3ccc(C(F)(F)F)cc3)cc2)nc(N2CCOCC2)n1`, the growth in the experiment on HCT-15 colon is -78.2% (active); with SNB-75 CNS it was 59.5%; in the experiment with SNB-19 CNS, 57.8%; in the experiment with U251 CNS it was -85.5% (active); in the experiment on PC-3 prostate, -60.1% (active); in the experiment on SK-MEL-5 melanoma, -42.8% (active). The growth in the experiment with UACC-62 melanoma is 48.2%; in the experiment with LOX IMVI melanoma, -99.2% (active); in the experiment on SK-MEL-28 melanoma, -9.43% (active).
For `CCN1C(=O)N(CC)C2NNC(Sc3c(C(=O)O)c4ccccc4n(CC(C)C)c3=O)=NC21` (stereo not drawn), the growth in the experiment on HCT-15 colon was 7.04% (active); with SNB-75 CNS, 34.4%; with SNB-19 CNS, 17%; in the experiment on U251 CNS it was 10.7%; in the experiment on PC-3 prostate, 29.9%; with SK-MEL-5 melanoma, 2.31% (active). Moreover, the results for the growth in the experiment with UACC-62 melanoma, with LOX IMVI melanoma and in the experiment on SK-MEL-28 melanoma were 14.7%, 16.5% and 54.4%, respectively.
